Screening data from PubChem BioAssay.
WRN helicase inh = inhibitors of human WRN helicase. Q14191. WRN helicase unwinding, fluorescent forked duplex, kinetic. Potency, µM (doses to about 114 µM), for inactives: at the highest dose activity change, negative = inhibition, hits mostly inhibitors. 360,000 compounds, 0.46% hits. AID 651768; further: potency means the concentration at half of the fitted maximal effect; on the % scale 0 is the no-effect control and ±100 the full control effect; nearly all actives have a fitted effect of over 55% in size
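Kinetic red-fluorescence monitoring (525/598 nm) tracks WRN helicase activity after 100 nM fluorophore-quencher forked duplex and 2 mM ATP are added to 20 nM enzyme pretreated 15 min at room temperature with compound.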
Pol iota inh = DNA polymerase iota (human) inhibition | 390,000 compounds, 1% hits | Pol iota fluorescent replication assay, 10 min | Potency, µM (highest dose often 115 µM), without a hit: top-dose activity, negative = inhibition, most hits filed as inhibitors | AID 588590; further: potency means the concentration at half of the fitted maximal effect
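Pol iota at 10 nM preincubated 15 min with compounds at room temperature; reaction started with fluorescent substrate, 50 nM final. Fluorescence read kinetically at 0 and 10 min; buffer-only wells as negative control.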
FEN1 inh = inhibitors of human flap endonuclease 1. Recombinant FEN1 flap cleavage, fluorescence, 15 min. Potency, µM (series often up to 114 µM), inactives show at the top dose activity change, negative = inhibition, most hits filed as inhibitors. P39748. 390,000 compounds, 0.35% hits; further: potency means the concentration at half of the fitted maximal effect; on the % scale 0 is the no-effect control and ±100 the full control effect; nearly all actives have a fitted effect of over 65% in size
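Reaction started by adding substrate (50 nM final) to 10 nM enzyme after 15 min room-temperature compound preincubation. Reads at 0 and 15 min, with data normalized and fitted to a four-parameter Hill equation.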
Pol eta inh-1 = blocks human DNA polymerase eta activity. Q9Y253. recombinant Pol eta, fluorescent DNA replication assay. Potency, µM (series often up to 114 µM), for the others: top-dose activity change, negative = inhibition, hits mostly inhibitors. 390,000 compounds, 1.2% hits. AID 588591; further: potency means the concentration at half of the fitted maximal effect; on the % scale 0 is the no-effect control and ±100 the full control effect
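Fluorescent replication assay: 50 nM final substrate added after a 15 min room-temperature compound preincubation with 10 nM enzyme. Signal taken at 0 min and again at 10 min.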
Pol kappa inh-1 = blocks human DNA polymerase kappa activity; purified Pol kappa, fluorescent DNA synthesis assay, 10 min; Potency, µM (top dose mostly 107 µM), for the others: top-dose activity, negative = inhibition, hits mostly inhibitors; 400,000 compounds, 0.53% hits; AID 588579; further: potency means the concentration at half of the fitted maximal effect; on the % scale 0 is the no-effect control and ±100 the full control effect
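10 nM Pol kappa was preincubated with compounds for 15 min at room temperature. Reaction started with 50 nM (final) substrate. Fluorescence read kinetically at 0 and 10 min.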
Pol beta inh = DNA polymerase beta (human) inhibition | 340,000 compounds, 1.3% hits | P06746 | Potency, µM (highest dose often 114 µM), inactives show at the highest dose activity change, negative = inhibition, actives largely listed as inhibitors | Pol beta primer extension/strand displacement, fluorescence kinetic | AID 485314; further: potency means the concentration at half of the fitted maximal effect; on the % scale 0 is the no-effect control and ±100 the full control effect
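Pol beta (10 nM) and compounds were preincubated 15 min at room temperature, then 50 nM substrate (final) started primer extension/strand displacement. Reads were taken at 0 and 10 min; concentration-response data were fitted to a four-parameter Hill equation.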
GALK confirm = confirmation of human galactokinase (GALK) inhibitors. shares compounds with Pol eta inh-1. purified GALK, Kinase-Glo ATP depletion luminescence. Potency, µM (titrated, usually from 115 µM), for inactives: top-dose activity, negative = inhibition, hits mostly inhibitors. 150 compounds, 70% hits
Redox cycling = counter-screen for GALK inhibitors: redox cycling H2O2 generation | shares compounds with Pol eta inh-1 | Phenol red-HRP H2O2 redox cycling, absorbance 600 nm | Potency, µM (doses to about 115 µM), for inactives: at the top dose activity change, negative = H2O2 signal, usual class: inhibitors | 150 compounds, 40% hits
HEK293 tox = counter-screen for GALK inhibitors: HEK293 cell cytotoxicity. HEK-293 viability, ATP luminescence (CellTiter-Glo), 24/48 h. shares compounds with Pol eta inh-1. Potency, µM (highest dose often 46.1 µM), for inactives: at the highest dose activity change, negative = cytotoxicity, actives largely listed as inhibitors. 170 compounds, 10% hits. AID 2547; further: potency means the concentration at half of the fitted maximal effect; on the % scale 0 is the no-effect control and ±100 the full control effect
Pol kappa inh-2 = confirmation of human DNA polymerase kappa inhibitors; purified Pol-kappa, fluorescent strand-displacement substrate; AID 720501; Potency, µM, usual class: inhibitors; 920 compounds, 76% hits; shares compounds with Pol eta inh-1; further: potency means the concentration at half of the fitted maximal effect
Pol eta inh-2 = confirmation of human DNA polymerase eta inhibitors | shares compounds with Pol eta inh-1 | Pol eta primer extension, TAMRA/BHQ fluorescence, 10 min | Potency, µM, actives largely listed as inhibitors | 2,600 compounds, 64% hits; further: potency means the concentration at half of the fitted maximal effect
* marks the source's active call; other numbers are inactive results; ? = inconclusive; . = no result shown; ! = a repeat was not active; [ ] = dose if it differs, or a comment. Only some compounds are listed: those with a hit (about 2.4% of all), similar ones and a draw of the others. The call rests on the fitted dose curve; in most records, active means well fitted curve in the direction sought with a large enough effect; inconclusive means small, poorly fitted or top-dose-only effect, or another doubt; inactive means no such curve, though single readings can be large; an effect the other way counts as inactive or inconclusive.

SMILES	WRN helicase inh	Pol iota inh	FEN1 inh	Pol eta inh-1	Pol kappa inh-1	Pol beta inh	Pol eta inh-2	others
Cc1snc(S(=O)(=O)/C(C#N)=N/Nc2ccc(C(F)(F)F)cc2)c1C#N	-16%	0%	7%	0%	1%	0%	.	GALK confirm=38µM*;Redox cycling=3%;HEK293 tox=6%
Cc1ccc(S(=O)(=O)/N=C2/NC(=O)/C(=C/c3ccc(Br)o3)S2)cc1	?	?	-16%	22µM*	?	?	?
Cc1ccc(N2CC(C(=O)Nc3cccc(C(=O)NC4CC4)c3)CC2=O)cc1 (stereo unspecified)	-12%	?	-14%	35µM*	0%	.	.	Pol kappa inh-2=?
CN(C)c1ccc(/C=C2\NC(=O)NC2=O)cc1	.	21%	-6%	.	-23%	.	.
C[C@H]([C@H](C)N1CC(=O)NC(=O)C1)N1CC(=O)NC(=O)C1	.	.	.	.	18%[60.1 µM]	.	.
C[N+]1(CC(=O)c2ccc(Oc3ccccc3)cc2)CCOCC1	.	?	-2%	.	4%	.	.
CC(=O)Oc1ccc(C(=O)Nc2cccc(C(=O)c3cccc(NC(=O)c4ccc(OC(C)=O)cc4)c3)c2)cc1	?	7.9µM*	?	3.2µM*	?	13µM*	54*
CCc1ccc(NC(=O)c2ccc(Cn3nc(N4CCN(c5ccccc5)CC4)ccc3=O)o2)cc1	.	?	-13%	20µM*	-27%	?	?	Pol kappa inh-2=?
CC1CCCN(c2nc3c(-c4ccc(Cl)cc4)nnn3c3ccccc23)C1 (stereo unspecified)	.	65%	-1%	-13%	-3%	5%	.
O=C1C=CC(=O)N1CCCCCCCCCCN1C(=O)C=CC1=O	3.2µM*	?	11%	35µM*	-27%	.	.	Pol kappa inh-2=?
NC(C(=O)O)c1nn[nH]n1 (stereo unspecified)	.	-20%	0%	.	-10%	.	.
Cc1nc2ccccc2n1CCc1nc2c3ccccc3nc(SCc3cccc(F)c3)n2n1	.	18%	16%	-11%	-2%[60.1 µM]	0%	.
O=C1/C(=C\c2cccc([N+](=O)[O-])c2O)SC(=S)N1Cc1ccccc1	?	?	?	79µM*	-32%	35µM*	?
CC(/C=C\c1cccnc1)=C/C(=O)O	-17%[57.1 µM]	-11%	-3%	20µM*!	-13%	28µM*!	48*
CC1CCCCN1C(=O)COC(=O)c1ccc(S(C)(=O)=O)c([N+](=O)[O-])c1 (stereo unspecified)	.	?	15%	.	-8%	.	.
Cn1c(CNC(=O)CSc2n[nH]c(-c3ccccc3)n2)nc2ccccc21	.	-1%	-6%	-16%	-7%[60.1 µM]	16%	.
CCOC(=O)c1ccc(N2C(=O)c3n[nH]c(-c4ccco4)c3C2c2ccccc2OC)cc1 (stereo unspecified)	.	-13%	-22%	-4%	-12%	0%	.
Cc1oc2c(cc(NS(=O)(=O)c3ccc(C(C)C)cc3)c3ccccc32)c1C(=O)O	-6%[11.6 µM]	?	?	45µM*	?	50µM*!	?	Pol kappa inh-2=?
COc1ccc(NC(=O)C2CCCN(c3nnc(C)c4c(C)n(-c5ccccc5)nc34)C2)cc1Cl (stereo unspecified)	.	-30%	10%	35µM*	?	71µM*	?	Pol kappa inh-2=17*
O=C(O)c1cc([N+](=O)[O-])c(Sc2nc3ccccc3[nH]2)c([N+](=O)[O-])c1	?	?	16%	?	-7%	8%	.
Cc1ccc(NC(=O)CN(C)S(=O)(=O)c2ccc3[nH]c(=O)oc3c2)c(C)c1	-18%[11.6 µM]	-7%	-5%	79µM*	-8%	?	27*
COc1ccc(OC)c(C2Nc3c(C)cc(C)cc3-c3cc(C)nn32)c1 (stereo unspecified)	.	3%	-20%	-22%	-12%	4%	.
N#Cc1c(N)n(-c2cccc(C(=O)O)c2)c2nc3ccccc3nc12	-18%[11.6 µM]	31%	-30%	40µM*	-14%	4%	54*
O=c1[nH][nH]c2cc(=O)n(-c3ccc(Cl)cc3)nc12	?	?	-32%	?	79µM*	?	?	Pol kappa inh-2=17*
CCOc1ccccc1OCC(=O)NCc1ccco1	?	20µM*	8%	79µM*	?	28µM*	?
SMILES	WRN helicase inh	Pol iota inh	FEN1 inh	Pol eta inh-1	Pol kappa inh-1	Pol beta inh	Pol eta inh-2	others
O=S(=O)(Nc1nc(-c2ccco2)c(-c2ccco2)s1)c1ccc(F)cc1F	?	.	.	28µM*	.	.	?	Pol kappa inh-2=?
CC1=CCC(C(=O)O)C(C(=O)NC2CCCCC2)C1 (stereo unspecified)	-10%[11.6 µM]	?	2%	20µM*	-41%	28µM*	85*	Pol kappa inh-2=84*
CN(C)CCCOc1c2ccccc2n(Cc2ccccc2)[n+]1[O-]	.	.	.	.	29%[60.1 µM]	.	.
COc1ccc(C2=Nn3c(nnc3-c3ccccc3C(F)(F)F)SC2)cc1OC1CCOC1 (stereo unspecified)	.	-7%	-19%	-7%	?	.	.	Pol kappa inh-2=4.7*
CN(C)C(=O)NC1CCCCCCC1	.	.	.	.	12%[60.1 µM]	.	.
N#C/C(=C\c1ccccc1OCc1ccc(C(=O)O)cc1)C(=O)Nc1ccc(O)cc1	-21%[57.1 µM]	?	-9%	?	-3%	24%	.
COc1cc(/C=C2\SC(=S)N(NC(=O)c3ccccc3O)C2=O)ccc1O	56µM*	14µM*	?	?	?	?	.	Pol kappa inh-2=42*
